Assay results as given in PubChem BioAssay.
Where “and” joins values, the source holds several entries; their conditions need not be identical. Equal entries are not always repeated. Inconclusive results are not listed. Calls of active or inactive are those of the source. Unless noted, the rule behind the calls is not given here.

Legend:
[1] = circadian clock period modulators, cell-based, LOPAC library, luminescence reporter (AID 2774); conditions: circadian reporter cells, at 7 µM, actives lie on both sides;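 note: values are relative to mean of DMSO wells on each plate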
[2] = system: Hepatitis C virus NS3 helicase; assay: HCV NS3 helicase inhibitors, primary screen, biochemical, fluorescence polarization, LOPAC1280 library (AID 687035; in the data active = inhibition above about 37%); conditions: Purified HCV NS3 helicase, Cy5-dT15 ssDNA binding fluorescence polarization; stronger effect = higher value; concentration not given here
[3] = Cy5 fluorescence quenching or enhancement artefacts, artefact control for HCV NS3 helicase inhibitor project, biochemical, LOPAC1280 (AID 687037); conditions: Cy5-DNA-NS3h complex fluorescence interference counterscreen
[4] = sensitizers of A549 cells to miR-34 induction, primary screen, imaging, A549 dox-inducible miR-34, nuclei and caspase counts (AID 1347080;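 active = compounds whose cell count with miR-34 switched on is under 0.7 times the count with it off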); conditions: A549 miR-34 inducible, Hoechst nuclei count, 48 h
[5] = phospholipid biosynthesis inhibitors in animal cells, primary screen, cell-based, LOPAC library, screen 4 (AID 1347384); conditions: phospholipid biosynthesis inhibition screen, at 10 µM
[6] = viability rescue of complex I mutant cybrids, primary screen, cell-based, galactose medium, ATP luminescence (AID 1645843;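 active = z-score of at least 1.8 in each of two replicates, scored against plate mean and spread of sample wells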;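 note: positive z means more ATP and so rescue of galactose-driven cybrid death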); conditions: complex I mutant cybrid cells, 72 h, stronger effect = higher value
[7] = survival rescue of mitochondrial mutant cells in low glucose, primary screen, MELAS cybrids, Rieske KO mouse fibroblasts, CellTiter-Glo (AID 1508586;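 active = mean z-score across replicates of 1.96 or higher in either the MELAS or the Rieske mutant cell line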;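 note: z relative to plate mean and SD of compound and empty wells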)
[8] = liver-stage malaria parasite growth inhibition, primary screen, cell-based, HepG2, luciferase luminescence, HepG2 viability (AID 624349; in the data active = parasite load remaining mostly below about 12%, no sharp cut-off; inactive = mostly above about 10%;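 note: 100% = mean of DMSO negative control wells on the same plate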); conditions: P. berghei liver stage in HepG2, luciferase luminescence, concentration not given here; parasite load remaining: stronger effect = lower value; viability: measured here: HepG2 viability without parasites
[9] = biological target: NAD(+) hydrolase SARM1 (Homo sapiens) (UniProt Q6SZW1); assay: SARM1 TIR NADase inhibitors, cell lysate, NAD-Glo luminescence (AID 1508614;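 active = compound whose remaining NAD level is above about 45 nM, limit read from the data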;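 note: higher remaining NAD means stronger inhibition of SARM1 NADase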); conditions: SAM-TIR HEK293T lysate NADase, at 1 µM, stronger effect = higher value
[10] = biological target: Mitogen-activated protein kinase 7 (Homo sapiens) (UniProt Q13164); assay: ERK5 transactivation activators in reporter cells, primary screen, cell-based, HTS (AID 1508626;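 active = luciferase signal above three times the same-plate solvent-only control wells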;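 note: luciferase driven by Gal4-ERK5 fusion binding five Gal4 sites before minimal TATA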); conditions: HeLa Gal4-ERK5 transactivation, 18 h, at 5 µM, stronger effect = higher value
[11] = hESC survival regulators, cell-based (AID 493140); conditions: human embryonic stem cell survival screen; stronger effect = higher value;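 note: cells exposed to compounds for four days before counting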
[12] = biological target: ATP-dependent translocase ABCB1 (Homo sapiens) (UniProt P08183); assay: MDR1 (ABCB1) efflux transporter inhibition, cell-based (AID 377; in the data active = fluorescence slope change above about 50%); conditions: MDR1-expressing cells, fluorescent substrate accumulation slope; stronger effect = higher value; concentration not given here
[13] = stronger effect = lower value, cell number ratio, induced over uninduced
[14] = measured here: relative caspase fold change +Dox/-Dox
[15] = measured here: total cells with miR-34 induction, stronger effect = lower value
[16] = measured here: total cells without miR-34 induction
[17] = MELAS cybrid survival, CellTiter-Glo 48 h, stronger effect = higher value
[18] = Rieske KO mouse fibroblast survival, CellTiter-Glo 72 h

Sequence of NAD(+) hydrolase SARM1 (Homo sapiens) (Q6SZW1 whole entry, looked up, the tested form may be a part): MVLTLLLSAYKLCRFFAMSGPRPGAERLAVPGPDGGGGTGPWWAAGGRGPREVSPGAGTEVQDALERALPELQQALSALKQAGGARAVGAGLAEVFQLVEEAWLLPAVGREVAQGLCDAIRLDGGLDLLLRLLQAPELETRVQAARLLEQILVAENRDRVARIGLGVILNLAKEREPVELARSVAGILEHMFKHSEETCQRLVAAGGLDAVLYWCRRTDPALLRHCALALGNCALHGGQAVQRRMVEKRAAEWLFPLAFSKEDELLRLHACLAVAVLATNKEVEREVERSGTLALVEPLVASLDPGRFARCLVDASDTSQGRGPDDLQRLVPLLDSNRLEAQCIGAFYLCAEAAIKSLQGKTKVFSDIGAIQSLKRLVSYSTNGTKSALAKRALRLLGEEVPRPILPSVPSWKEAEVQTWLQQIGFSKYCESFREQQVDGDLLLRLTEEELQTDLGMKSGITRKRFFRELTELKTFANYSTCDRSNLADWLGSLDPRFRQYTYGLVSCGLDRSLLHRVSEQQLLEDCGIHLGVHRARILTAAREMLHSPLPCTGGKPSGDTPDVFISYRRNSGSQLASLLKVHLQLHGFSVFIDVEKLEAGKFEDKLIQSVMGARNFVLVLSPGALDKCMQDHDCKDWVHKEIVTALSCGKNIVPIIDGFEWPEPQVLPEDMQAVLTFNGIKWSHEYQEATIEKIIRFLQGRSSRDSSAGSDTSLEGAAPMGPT
Sequence of Mitogen-activated protein kinase 7 (Homo sapiens) (Q13164 whole entry, looked up, the tested form may be a part): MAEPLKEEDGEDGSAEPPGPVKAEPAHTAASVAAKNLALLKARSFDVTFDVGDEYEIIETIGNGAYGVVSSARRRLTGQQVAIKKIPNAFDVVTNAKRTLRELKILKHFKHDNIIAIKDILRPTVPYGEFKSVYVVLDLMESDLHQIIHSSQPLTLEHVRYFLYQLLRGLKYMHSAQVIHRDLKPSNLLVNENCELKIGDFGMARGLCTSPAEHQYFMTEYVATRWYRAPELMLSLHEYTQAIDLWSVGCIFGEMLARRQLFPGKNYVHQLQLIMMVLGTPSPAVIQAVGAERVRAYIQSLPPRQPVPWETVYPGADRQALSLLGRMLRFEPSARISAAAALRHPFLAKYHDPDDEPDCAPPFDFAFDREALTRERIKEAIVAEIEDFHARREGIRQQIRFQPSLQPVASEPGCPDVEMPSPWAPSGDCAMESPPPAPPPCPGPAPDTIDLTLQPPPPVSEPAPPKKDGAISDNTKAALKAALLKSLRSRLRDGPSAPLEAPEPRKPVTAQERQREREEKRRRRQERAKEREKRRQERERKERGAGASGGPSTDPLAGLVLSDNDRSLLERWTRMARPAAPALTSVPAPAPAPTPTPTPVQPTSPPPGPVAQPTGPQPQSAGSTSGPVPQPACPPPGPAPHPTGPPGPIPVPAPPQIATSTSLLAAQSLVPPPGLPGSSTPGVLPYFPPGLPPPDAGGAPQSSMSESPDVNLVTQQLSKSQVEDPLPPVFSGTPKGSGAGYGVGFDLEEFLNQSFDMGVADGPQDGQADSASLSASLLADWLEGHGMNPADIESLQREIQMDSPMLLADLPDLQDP
Sequence of ATP-dependent translocase ABCB1 (Homo sapiens) (P08183 whole entry, looked up): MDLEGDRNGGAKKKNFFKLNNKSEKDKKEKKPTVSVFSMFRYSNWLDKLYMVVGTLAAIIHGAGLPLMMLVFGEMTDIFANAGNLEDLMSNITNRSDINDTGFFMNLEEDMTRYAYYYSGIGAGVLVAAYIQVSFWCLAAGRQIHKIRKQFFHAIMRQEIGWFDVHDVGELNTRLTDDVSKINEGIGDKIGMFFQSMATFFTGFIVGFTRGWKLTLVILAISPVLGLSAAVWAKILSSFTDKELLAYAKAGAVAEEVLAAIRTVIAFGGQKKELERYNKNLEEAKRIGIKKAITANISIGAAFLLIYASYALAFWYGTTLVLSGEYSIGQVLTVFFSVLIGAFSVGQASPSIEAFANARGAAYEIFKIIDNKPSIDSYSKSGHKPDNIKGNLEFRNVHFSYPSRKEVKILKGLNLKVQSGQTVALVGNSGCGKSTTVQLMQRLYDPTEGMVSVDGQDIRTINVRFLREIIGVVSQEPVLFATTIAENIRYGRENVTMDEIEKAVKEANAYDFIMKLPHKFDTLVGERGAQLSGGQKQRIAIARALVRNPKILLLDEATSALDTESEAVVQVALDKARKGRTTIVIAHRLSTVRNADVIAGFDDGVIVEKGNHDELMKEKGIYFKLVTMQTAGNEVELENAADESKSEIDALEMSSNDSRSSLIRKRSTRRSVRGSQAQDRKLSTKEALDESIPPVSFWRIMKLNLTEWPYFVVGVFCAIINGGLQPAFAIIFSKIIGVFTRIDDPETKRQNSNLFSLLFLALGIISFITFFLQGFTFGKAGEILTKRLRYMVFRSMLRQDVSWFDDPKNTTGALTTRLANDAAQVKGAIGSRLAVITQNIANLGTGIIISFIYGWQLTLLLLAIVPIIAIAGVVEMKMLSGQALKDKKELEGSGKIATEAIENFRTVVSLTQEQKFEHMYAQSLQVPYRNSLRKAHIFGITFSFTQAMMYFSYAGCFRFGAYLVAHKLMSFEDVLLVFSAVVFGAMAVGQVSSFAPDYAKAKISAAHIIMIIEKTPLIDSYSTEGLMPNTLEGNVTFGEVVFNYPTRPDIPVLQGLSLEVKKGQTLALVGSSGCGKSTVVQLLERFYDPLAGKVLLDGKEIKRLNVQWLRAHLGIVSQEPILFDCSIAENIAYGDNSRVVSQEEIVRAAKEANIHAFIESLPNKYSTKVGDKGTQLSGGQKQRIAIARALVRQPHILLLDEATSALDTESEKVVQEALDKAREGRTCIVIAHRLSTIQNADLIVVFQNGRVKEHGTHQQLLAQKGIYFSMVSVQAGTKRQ

With CNC(=O)[C@H]1O[C@@H](n2cnc3c(NCc4cccc(I)c4)ncnc32)C(O)[C@H]1O (stereo not given in full) as the compound, how does the period change [1] read?
Its period change is -0.015 h (inactive).

What about the inhibition [2] of the same compound?
The inhibition was -2% (inactive).

And the fluorescence ratio (interference) [3]?
The fluorescence ratio (interference) was 0.9 (inactive).

And the fold change [4, 13]?
The fold change was 1.05 (inactive) and 1.03 (inactive).

And the fold change [4, 14]?
The fold change was 0.68 and 1.21.

And the cell count [4, 15]?
Its cell count is 10000 and 5680.

And the cell count [4, 16]?
The cell count was 9560 and 5540.

And the outcome [5]?
Its outcome is “inactive”.

What about the z-score [6] of the same compound?
The z-score was 2.43 (active).

For Cc1nn(-c2ccccc2)c(C)c1C=NN1CCN(Cc2ccccc2)CC1, which inhibition [2] is on record?
Its inhibition is -4% (inactive).

And the fluorescence ratio (interference) [3]?
Its fluorescence ratio (interference) is 1 (inactive).

What about the fold change [4, 13] of the same compound?
The fold change was 0.991 (inactive) and 0.89 (inactive).

What about the fold change [4, 14] of the same compound?
Its fold change is 1.98 and 0.283.

What about the cell count [4, 15] of the same compound?
Its cell count is 8530 and 7580.

And the cell count [4, 16]?
The cell count was 8610 and 8510.

What about the outcome [5] of the same compound?
The outcome was “inactive”.

What about the z-score [7, 17] of the same compound?
Its z-score is 1.46 (inactive).

And the z-score [7, 18]?
The z-score was -0.978.

What about the z-score [6] of the same compound?
Its z-score is -0.13 (inactive).

For O=C1c2c(O)cc(O)cc2OC(c2ccc(O)c(O)c2)C1O (stereo not given), which period change [1] is on record?
Its period change is -0.11 h (inactive).

What about the inhibition [2] of the same compound?
Its inhibition is -3% (inactive).

And the fluorescence ratio (interference) [3]?
Its fluorescence ratio (interference) is 1 (inactive).

And the outcome [5]?
Its outcome is “inactive”.

What about the z-score [7, 17] of the same compound?
The z-score was -0.361 (inactive).

And the z-score [7, 18]?
The z-score was 0.683.

And the z-score [6]?
Its z-score is 0.265 (inactive) and -0.07 (inactive) and 0.43 (inactive).

Which results are given for CC[C@H](C)[C@H]1O[C@]2(CC[C@@H]1C)C[C@@H]1C[C@@H](C/C=C(\C)[C@@H](O[C@H]3C[C@H](OC)[C@@H](O[C@H]4C[C@H](OC)[C@@H](O)[C@H](C)O4)[C@H](C)O3)[C@@H](C)/C=C/C=C3\CO[C@@H]4[C@H](O)C(C)=C[C@@H](C(=O)O1)[C@]34O)O2?
parasite load remaining [8]: 26.5% (inactive) and 28.8% (inactive); viability [8]: 44.6% and 96.5%; fold change [4, 13]: 0.862 (inactive) and 0.935 (inactive); fold change [4, 14]: 0.479 and 1.24; cell count [4, 15]: 6180 and 7180; cell count [4, 16]: 7170 and 7680; z-score [7, 17]: -1.97 (inactive) and -0.0039 (inactive); z-score [7, 18]: 0.878 and -0.186; remaining NAD [9]: 10 nM (inactive); luciferase signal [10]: 44 AU (inactive); z-score [6]: -1.77 (inactive)

For CC(C)(C)NCC(O)COc1nsnc1N1CCOCC1 (stereo not given), which period change [1] is on record?
Its period change is -0.09 h (inactive).

What about the inhibition [2] of the same compound?
The inhibition was -2% (inactive).

What about the fluorescence ratio (interference) [3] of the same compound?
The fluorescence ratio (interference) was 1 (inactive).

What about the fold change [4, 13] of the same compound?
The fold change was 0.926 (inactive) and 0.855 (inactive).

And the fold change [4, 14]?
Its fold change is 1.26 and 0.99.

And the cell count [4, 15]?
The cell count was 9690 and 8250.

And the cell count [4, 16]?
The cell count was 10500 and 9640.

And the outcome [5]?
The outcome was “inactive”.

What about the z-score [7, 17] of the same compound?
Its z-score is -0.232 (inactive).

What about the z-score [7, 18] of the same compound?
The z-score was -0.152.

What about the z-score [6] of the same compound?
The z-score was 0.22 (inactive).

What does the source list for CC(C)(C)c1onc(OCP(=O)(O)O)c1CC(N)C(=O)O (stereo not given)?
period change [1]: -0.03 h (inactive); inhibition [2]: -3% (inactive); fluorescence ratio (interference) [3]: 0.9 (inactive) and 1 (inactive); fold change [4, 13]: 1.04 (inactive) and 0.947 (inactive); fold change [4, 14]: 1.07 and 1.18; cell count [4, 15]: 10900 and 10600; cell count [4, 16]: 10500 and 11200; outcome [5]: inactive; z-score [6]: 0.82 (inactive) and 0.145 (inactive)

Which results are given for NC(=O)c1cc[n+](CC2=C(C(=O)O)N3C(=O)[C@@H](NC(=O)[C@@H](c4ccccc4)S(=O)(=O)[O-])[C@H]3SC2)cc1?
period change [1]: -0.015 h (inactive); survival [11]: 7.17 (inactive); parasite load remaining [8]: 79.7% (inactive); viability [8]: 103%; inhibition [2]: 4% (inactive); fluorescence ratio (interference) [3]: 1 (inactive); fold change [4, 13]: 1.02 (inactive) and 0.887 (inactive); fold change [4, 14]: 2.31 and 1.36; cell count [4, 15]: 10400 and 9300; cell count [4, 16]: 10200 and 10500; z-score [7, 17]: 0.659 (inactive); z-score [7, 18]: -0.267; remaining NAD [9]: 10 nM (inactive); luciferase signal [10]: 36 AU (inactive); z-score [6]: -0.05 (inactive)

Which results are given for CCN(CC)CCOc1ccc(/C(=C(/Cl)c2ccccc2)c2ccccc2)cc1?
fluorescence slope change [12]: 69.8% (active); survival [11]: 1.25 (inactive); parasite load remaining [8]: 5.86% (inactive) and 13.7% (inactive) and 1.37% (inactive); viability [8]: 83.4% and 76% and 71%; fold change [4, 13]: 0.802 (inactive) and 0.892 (inactive); fold change [4, 14]: 1.39 and 1.34; cell count [4, 15]: 7010 and 7690; cell count [4, 16]: 8740 and 8620; z-score [7, 17]: -1.93 (inactive) and -1.91 (inactive); z-score [7, 18]: -0.316 and -1.39; z-score [6]: -2.19 (inactive)

Which fold change [4, 13] does the source give for CN(CC=CC#CC(C)(C)C)Cc1cccc2ccccc12 here?
The fold change was 0.964 (inactive) and 0.918 (inactive) and 0.968 (inactive).

And the fold change [4, 14]?
The fold change was 2.12 and 1.02 and 0.751.

And the cell count [4, 15]?
The cell count was 9310 and 7680 and 9620.

What about the cell count [4, 16] of the same compound?
Its cell count is 9660 and 8370 and 9940.

And the z-score [7, 17]?
Its z-score is -0.142 (inactive) and -0.315 (inactive).

And the z-score [7, 18]?
Its z-score is -0.993 and 0.763.

And the z-score [6]?
Its z-score is -1.88 (inactive).
